Laboratory results as given in the supplement of paper PMC10849652.
Targets with a hit are over-represented here; the source holds about 8,800 in all. About 0.5% of all pairs of compound and target were hits. Unmarked numbers belong to inactive results.

Key:
Test in all cases: log2 fold change, soluble protein after heating vs DMSO (PISA); higher = thermal stabilisation; K562 lysate, 10 uM; active = over 0.2 and 3.5 SD of the protein, either way, in both replicates (recomputed)
[1] = compound: NCC(=O)Nc1ccc(-n2nc(C(F)(F)F)cc2-c2ccc3c(ccc4ccccc43)c2)cc1
In short: (§1)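 K562 pellets were dounce-homogenised in PBS pH 7.4 with 1 mM MgCl2, and the crude extract at 1 mg/mL protein was treated with 10 μM compound for 30 min. Aliquots were heated for 3 min across 48°C-58°C, pooled, and brought to 0.5% NP-40 at 4°C; soluble protein was the supernatant after 21,000xg for 90 min. Soluble protein was quantified by TMTpro 16plex LC-MS/MS with channel sums equalised, and reported as log2 fold change in thermal stability against DMSO controls, with values from duplicates.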

[2] = compound: O=C1NC(=O)C(c2cnc3ccccn23)=C1c1cn2c3c(cc(F)cc13)CN(C(=O)N1CCCCC1)CC2
In short: as §1

entospletinib = compound: c1cn2cc(-c3ccc4cn[nH]c4c3)nc(Nc3ccc(N4CCOCC4)cc3)c2n1 [entospletinib]
In short: as §1

vorinostat = compound: O=C(CCCCCCC(=O)Nc1ccccc1)NO [vorinostat]
In short: as §1

silmitasertib = compound: O=C(O)c1ccc2c(c1)nc(Nc1cccc(Cl)c1)c1ccncc12 [silmitasertib]
In short: as §1

Chain of UniProt P48730 (P48730 whole entry, looked up): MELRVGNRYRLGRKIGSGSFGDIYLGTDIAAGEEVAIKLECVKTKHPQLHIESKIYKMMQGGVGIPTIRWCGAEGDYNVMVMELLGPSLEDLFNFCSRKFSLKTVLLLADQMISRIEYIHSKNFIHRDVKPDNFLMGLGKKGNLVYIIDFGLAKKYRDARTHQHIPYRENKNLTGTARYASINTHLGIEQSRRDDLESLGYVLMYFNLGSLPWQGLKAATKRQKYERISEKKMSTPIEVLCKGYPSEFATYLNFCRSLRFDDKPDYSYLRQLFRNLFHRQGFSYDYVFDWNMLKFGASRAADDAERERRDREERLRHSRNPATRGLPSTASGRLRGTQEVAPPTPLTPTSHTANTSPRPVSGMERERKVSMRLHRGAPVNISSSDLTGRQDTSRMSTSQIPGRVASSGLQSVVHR
Chain of UniProt Q9NYP3 (Q9NYP3 whole entry, looked up): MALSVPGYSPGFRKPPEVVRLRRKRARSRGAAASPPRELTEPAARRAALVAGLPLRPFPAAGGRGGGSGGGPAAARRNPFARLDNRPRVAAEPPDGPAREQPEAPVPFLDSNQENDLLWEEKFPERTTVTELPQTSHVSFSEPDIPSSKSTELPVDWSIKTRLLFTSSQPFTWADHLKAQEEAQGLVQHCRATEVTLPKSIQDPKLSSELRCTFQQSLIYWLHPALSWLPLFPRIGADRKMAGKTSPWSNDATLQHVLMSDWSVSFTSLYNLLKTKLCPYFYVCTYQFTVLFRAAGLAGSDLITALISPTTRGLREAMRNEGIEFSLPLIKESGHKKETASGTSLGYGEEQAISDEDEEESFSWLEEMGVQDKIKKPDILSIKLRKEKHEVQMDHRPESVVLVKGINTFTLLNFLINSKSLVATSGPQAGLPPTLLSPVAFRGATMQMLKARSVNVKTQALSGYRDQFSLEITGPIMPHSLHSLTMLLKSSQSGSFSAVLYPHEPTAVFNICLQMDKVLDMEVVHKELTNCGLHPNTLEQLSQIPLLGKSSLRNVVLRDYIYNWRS
Chain of UniProt P21964 (P21964 whole entry, looked up): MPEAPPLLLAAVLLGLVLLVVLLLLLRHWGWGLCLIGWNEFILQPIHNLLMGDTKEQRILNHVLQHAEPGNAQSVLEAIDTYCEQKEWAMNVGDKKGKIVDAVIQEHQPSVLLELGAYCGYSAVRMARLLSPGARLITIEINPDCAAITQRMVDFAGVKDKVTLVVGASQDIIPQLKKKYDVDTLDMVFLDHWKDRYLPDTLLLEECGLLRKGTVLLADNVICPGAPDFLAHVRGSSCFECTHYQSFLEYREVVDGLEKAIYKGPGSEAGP
Chain of UniProt G9CGD6 (G9CGD6 whole entry, looked up): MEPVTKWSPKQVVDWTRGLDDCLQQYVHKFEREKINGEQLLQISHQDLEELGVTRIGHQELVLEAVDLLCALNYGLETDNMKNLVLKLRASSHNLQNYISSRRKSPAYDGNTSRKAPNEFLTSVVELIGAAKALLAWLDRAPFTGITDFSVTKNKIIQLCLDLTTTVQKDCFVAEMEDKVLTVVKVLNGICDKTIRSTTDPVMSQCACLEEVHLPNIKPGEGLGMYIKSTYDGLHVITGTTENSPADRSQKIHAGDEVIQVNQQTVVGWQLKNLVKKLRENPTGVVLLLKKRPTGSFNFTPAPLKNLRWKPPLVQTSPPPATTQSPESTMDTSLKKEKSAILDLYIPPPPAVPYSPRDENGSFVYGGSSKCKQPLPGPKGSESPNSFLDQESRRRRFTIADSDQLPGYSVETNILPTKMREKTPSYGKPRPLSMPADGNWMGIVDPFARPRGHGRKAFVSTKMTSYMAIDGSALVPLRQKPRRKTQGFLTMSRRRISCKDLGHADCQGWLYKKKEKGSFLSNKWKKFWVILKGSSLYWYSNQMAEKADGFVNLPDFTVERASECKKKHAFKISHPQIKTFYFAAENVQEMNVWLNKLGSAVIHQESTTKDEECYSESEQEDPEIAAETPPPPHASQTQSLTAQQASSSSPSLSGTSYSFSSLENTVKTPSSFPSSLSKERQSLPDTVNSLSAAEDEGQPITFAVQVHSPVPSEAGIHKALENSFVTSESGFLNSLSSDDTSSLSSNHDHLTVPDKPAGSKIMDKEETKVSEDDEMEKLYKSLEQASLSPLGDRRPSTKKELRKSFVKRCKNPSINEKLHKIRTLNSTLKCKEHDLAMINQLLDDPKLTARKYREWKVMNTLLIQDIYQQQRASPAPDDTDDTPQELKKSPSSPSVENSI
Chain of UniProt Q9BW66 (Q9BW66 whole entry, looked up): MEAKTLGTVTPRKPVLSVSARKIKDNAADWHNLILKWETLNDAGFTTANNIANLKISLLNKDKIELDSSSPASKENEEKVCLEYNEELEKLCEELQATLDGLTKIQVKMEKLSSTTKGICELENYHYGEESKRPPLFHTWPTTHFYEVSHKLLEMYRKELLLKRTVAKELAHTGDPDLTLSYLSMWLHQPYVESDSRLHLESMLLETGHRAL
Chain of UniProt Q08345 (Q08345 whole entry, looked up): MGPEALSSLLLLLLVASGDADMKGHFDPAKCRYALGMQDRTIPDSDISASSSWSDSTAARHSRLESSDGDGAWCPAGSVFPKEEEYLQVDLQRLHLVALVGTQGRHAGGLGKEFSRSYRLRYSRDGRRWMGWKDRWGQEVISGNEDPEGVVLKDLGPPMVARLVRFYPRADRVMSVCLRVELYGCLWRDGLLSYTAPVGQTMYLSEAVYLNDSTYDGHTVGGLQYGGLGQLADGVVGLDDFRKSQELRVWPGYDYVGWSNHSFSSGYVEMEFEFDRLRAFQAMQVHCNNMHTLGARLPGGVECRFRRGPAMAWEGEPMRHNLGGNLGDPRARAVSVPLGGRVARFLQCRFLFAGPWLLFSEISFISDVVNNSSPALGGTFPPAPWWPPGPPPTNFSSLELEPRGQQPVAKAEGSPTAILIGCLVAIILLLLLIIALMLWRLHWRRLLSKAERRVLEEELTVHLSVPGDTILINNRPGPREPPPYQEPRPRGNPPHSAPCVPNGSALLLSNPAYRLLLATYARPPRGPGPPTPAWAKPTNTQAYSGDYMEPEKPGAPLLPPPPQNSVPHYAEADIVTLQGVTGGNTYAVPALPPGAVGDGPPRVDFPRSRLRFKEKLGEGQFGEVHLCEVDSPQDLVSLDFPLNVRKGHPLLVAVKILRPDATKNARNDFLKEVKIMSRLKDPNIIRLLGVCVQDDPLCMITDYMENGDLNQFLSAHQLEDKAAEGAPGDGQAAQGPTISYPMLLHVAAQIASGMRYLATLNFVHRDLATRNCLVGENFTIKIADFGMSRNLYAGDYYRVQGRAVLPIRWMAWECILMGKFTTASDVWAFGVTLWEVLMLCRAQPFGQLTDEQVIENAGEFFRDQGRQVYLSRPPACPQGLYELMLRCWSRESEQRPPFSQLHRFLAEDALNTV
Chain of UniProt O95715 (O95715 whole entry, looked up): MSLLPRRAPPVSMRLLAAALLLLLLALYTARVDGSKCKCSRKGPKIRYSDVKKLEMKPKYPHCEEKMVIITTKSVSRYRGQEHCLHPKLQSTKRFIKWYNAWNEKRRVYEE
Chain of UniProt O75534 (O75534 whole entry, looked up): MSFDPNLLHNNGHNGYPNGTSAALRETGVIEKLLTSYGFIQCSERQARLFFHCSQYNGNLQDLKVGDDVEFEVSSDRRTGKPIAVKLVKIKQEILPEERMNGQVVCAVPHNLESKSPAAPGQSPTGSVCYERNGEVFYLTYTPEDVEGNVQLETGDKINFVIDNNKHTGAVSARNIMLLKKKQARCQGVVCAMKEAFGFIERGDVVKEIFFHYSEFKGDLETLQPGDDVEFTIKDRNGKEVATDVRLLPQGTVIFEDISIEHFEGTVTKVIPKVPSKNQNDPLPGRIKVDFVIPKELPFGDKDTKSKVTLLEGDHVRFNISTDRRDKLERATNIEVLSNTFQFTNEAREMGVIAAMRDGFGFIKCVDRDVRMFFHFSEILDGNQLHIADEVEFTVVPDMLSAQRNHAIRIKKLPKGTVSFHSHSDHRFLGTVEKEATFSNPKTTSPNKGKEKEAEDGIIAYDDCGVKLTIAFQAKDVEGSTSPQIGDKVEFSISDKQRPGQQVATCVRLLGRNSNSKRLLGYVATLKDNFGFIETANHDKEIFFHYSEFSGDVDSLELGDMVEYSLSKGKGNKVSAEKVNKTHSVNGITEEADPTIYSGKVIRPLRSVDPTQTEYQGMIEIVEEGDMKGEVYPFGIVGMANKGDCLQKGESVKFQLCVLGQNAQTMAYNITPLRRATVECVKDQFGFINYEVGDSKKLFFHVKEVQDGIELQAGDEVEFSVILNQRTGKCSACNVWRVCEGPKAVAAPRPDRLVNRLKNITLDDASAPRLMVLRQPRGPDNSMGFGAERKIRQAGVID

| Target | log2 fold change [1] | log2 fold change [2] | log2 fold change (entospletinib) | log2 fold change (vorinostat) | log2 fold change (silmitasertib) |
| --- | --- | --- | --- | --- | --- |
| CINP isoform 3 (UniProt Q9BW66) | 0.084 | 0.043 | 0.009 | – | – |
| CNOT2 (UniProt F8VRS8) | – | – | – | -0.056 | 0.152 |
| CSDE1 isoform 3 (UniProt O75534) | – | -0.1 | – | – | – |
| CXCL14 (UniProt O95715) | 0.24 | – | 0.033 | – | – |
| CNK3/IPCEF1 isoform 2 (UniProt G9CGD6) | -0.02 | – | 0.008 | -0.279 | 0.06 |
| CHMP4A (UniProt H0YIN6) | – | 0.287 | – | – | – |
| DONSON (UniProt Q9NYP3) | – | 0.032 | – | -0.401 (active) | -0.123 |
| COMT (UniProt P21964) | -0.106 | 0.007 | 0.015 | -0.294 (active) | 0.04 |
| DDR1 isoform 5 (UniProt Q08345) | – | -0.026 | -0.153 | – | – |
| CSNK1D (UniProt P48730) | 0.002 | -0.002 | -0.076 | – | – |
